{"source": "the supplement of paper PMC11628255", "about": "“Interference of metal ions on the bioluminescent signal of firefly, Renilla, and NanoLuc luciferases in high-throughput screening assays” (Frontiers in Chemistry, 2024)", "tested_on": "firefly luciferase (FLuc)", "assay": "residual bioluminescent signal relative to negative (DMSO) control; higher = less interference (more residual luciferase signal)", "description": "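Purified luciferase (FLuc 10 nM + 10 uM D-luciferin; NLuc 10 pM + 10 uM furimazine; RLuc 50 pM + 2 uM coelenterazine) in 384-well plates; metal salt pre-incubated with enzyme 10 min at RT, substrate added and luminescence read after 10 min. Signal normalised to plate DMSO negative control (% N_VALUE = x/mean neg *100); triplicate wells at 0.01, 1 and 5 mM salt.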", "key": {"[1]": {"conditions": "metal salt concentration 0.01 mM, HEPES conditions (100 mM HEPES, 5 mM MgSO4, 10 uM ATP, pH 7.5)"}, "[2]": {"conditions": "metal salt concentration 0.01 mM, screening conditions (0.5 mM Tris, 50 mM glycine, 0.5 mM EDTA, 5 mM MgSO4, 10 uM ATP, pH 7.6)"}, "[3]": {"conditions": "metal salt concentration 1 mM, HEPES conditions (100 mM HEPES, 5 mM MgSO4, 10 uM ATP, pH 7.5)"}, "[4]": {"conditions": "metal salt concentration 1 mM, screening conditions (0.5 mM Tris, 50 mM glycine, 0.5 mM EDTA, 5 mM MgSO4, 10 uM ATP, pH 7.6)"}, "[5]": {"conditions": "metal salt concentration 5 mM, HEPES conditions (100 mM HEPES, 5 mM MgSO4, 10 uM ATP, pH 7.5)"}, "[6]": {"conditions": "metal salt concentration 5 mM, screening conditions (0.5 mM Tris, 50 mM glycine, 0.5 mM EDTA, 5 mM MgSO4, 10 uM ATP, pH 7.6)"}}, "note": "± gives the standard deviation of the averaged measurements."}
{"smiles": "CC#N.CC#N.CC#N.CC#N.F[B-](F)(F)F.[Cu+]", "note": "[tetrakis(acetonitrile)copper(I) tetrafluoroborate]", "values": [{"measurement": "residual bioluminescent signal", "setting": "[1]", "value": "0.543 ± 0.23", "unit": "%"}, {"measurement": "residual bioluminescent signal", "setting": "[2]", "value": "115 ± 2.9", "unit": "%"}, {"measurement": "residual bioluminescent signal", "setting": "[3]", "value": 0.407, "unit": "%"}, {"measurement": "residual bioluminescent signal", "setting": "[4]", "value": "0.474 ± 0.16", "unit": "%"}, {"measurement": "residual bioluminescent signal", "setting": "[5]", "value": "0.679 ± 0.47", "unit": "%"}, {"measurement": "residual bioluminescent signal", "setting": "[6]", "value": "0.422 ± 0.36", "unit": "%"}]}
{"smiles": "O=S(=O)([O-])[O-].[Fe+2]", "note": "[iron(II) sulfate]", "values": [{"measurement": "residual bioluminescent signal", "setting": "[1]", "value": "10.5 ± 3.6", "unit": "%"}, {"measurement": "residual bioluminescent signal", "setting": "[2]", "value": "109 ± 9.9", "unit": "%"}, {"measurement": "residual bioluminescent signal", "setting": "[3]", "value": "1.09 ± 0.23", "unit": "%"}, {"measurement": "residual bioluminescent signal", "setting": "[4]", "value": "0.237 ± 0.14", "unit": "%"}, {"measurement": "residual bioluminescent signal", "setting": "[5]", "value": 1.22, "unit": "%"}, {"measurement": "residual bioluminescent signal", "setting": "[6]", "value": "0.237 ± 0.21", "unit": "%"}]}
{"smiles": "[Cl][Fe][Cl]", "note": "[iron(II) chloride]", "values": [{"measurement": "residual bioluminescent signal", "setting": "[1]", "value": "28.9 ± 6.8", "unit": "%"}, {"measurement": "residual bioluminescent signal", "setting": "[2]", "value": "108 ± 1.6", "unit": "%"}, {"measurement": "residual bioluminescent signal", "setting": "[3]", "value": "1.76 ± 0.23", "unit": "%"}, {"measurement": "residual bioluminescent signal", "setting": "[4]", "value": "0.343 ± 0.046", "unit": "%"}, {"measurement": "residual bioluminescent signal", "setting": "[5]", "value": "0.814 ± 0.7", "unit": "%"}, {"measurement": "residual bioluminescent signal", "setting": "[6]", "value": "0.369 ± 0.091", "unit": "%"}]}
{"smiles": "O=C([O-])[O-].[K+].[K+]", "note": "[potassium carbonate]", "values": [{"measurement": "residual bioluminescent signal", "setting": "[1]", "value": "84.3 ± 17", "unit": "%"}, {"measurement": "residual bioluminescent signal", "setting": "[2]", "value": "81.3 ± 3", "unit": "%"}, {"measurement": "residual bioluminescent signal", "setting": "[3]", "value": "83.9 ± 16", "unit": "%"}, {"measurement": "residual bioluminescent signal", "setting": "[4]", "value": "85.8 ± 6.4", "unit": "%"}, {"measurement": "residual bioluminescent signal", "setting": "[5]", "value": "67.9 ± 15", "unit": "%"}, {"measurement": "residual bioluminescent signal", "setting": "[6]", "value": "49.2 ± 8.7", "unit": "%"}]}
